Compound activity as filed in PubChem BioAssay.
An excerpt weighted towards active compounds, which were near 3.7% of everything screened.
TSG101-PTAP inh: TSG101-PTAP interaction inhibition, HIV-1 budding; Q99816; Fluorescence polarization, FITC-PTAP peptide/Tsg101, 20 min; Potency, µM (top dose mostly 115 µM), hits mostly inhibitors; 44,000 tested, under 10 active; AID 1347069; note: potency is the fitted concentration of half-maximal effect; 0% is about no effect
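Fluorescence polarization binding of Tsg101 binding domain (10 uM final) to FITC-labeled PTAP-motif peptide (50 nM final) in HEPES pH 7.5/NaCl/Tween 20/EDTA/TCEP buffer; 20 min at r.t. Actives by curve class, <25 µM, efficacy <60% inhibition.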
GALK inhibitor: inhibitors of human galactokinase (GALK); recombinant GALK, Kinase-Glo ATP luminescence, 1 h; P51570; Potency, µM (series often up to 57.5 µM), without a hit: top-dose activity, negative = inhibition, hits mostly inhibitors; 44,000 tested, under 10 active; AID 1347072;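 note: plate controls were full GALK reaction for no effect and reaction lacking GALK for full effect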
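Luminescent ATP-depletion readout (Kinase-Glo Plus) after 1 h room-temperature incubation of human GALK (5 nM) with galactose 100 µM and ATP 35 µM, pH 8.0 HEPES/Mg2+ buffer; compounds tested in qHTS format.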
B2AR arrestin ag: beta-arrestin recruitment by human beta2-adrenergic receptor ligands; 44,000 tested, under 10 active; Potency, µM (top dose mostly 46.1 µM), hits mostly activators; HTLA Tango cells, beta-arrestin recruitment, luciferase luminescence, 18 h; P07550;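 note: potency is the fitted concentration of half-maximal effect; 0% = DMSO and full agonism = EC100 isoproterenol or metaproterenol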
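Receptor–beta-arrestin recruitment read by tTA-responsive luciferase: compound titrations (up to 46 µM) incubated 18 h with Tango cells, then luminescent substrate 15 min at room temperature. Concentration-response fits classified by r2, efficacy and activity.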
FH mod: Identification of activators of human fumarate hydratase by quantitative high-throughput screening. Fumarate hydratase, mitochondrial (Homo sapiens), P07954. FH coupled MDH/diaphorase resazurin fluorescence, 15 min. Potency, µM (titrated, usually from 79.9 µM), without a hit: at the top dose activity change, negative = inhibition, hits mostly inhibitors. actives 0.22% (n = 54,000). AID 1347055, 2019; note: potency is the fitted concentration of half-maximal effect; % is set by controls: 0 for no effect and ±100 for the full control effect; the screen sought activators but most active calls are inhibition curves; nearly all actives have a fitted effect of over 45% in size
Target sequence (P07954 whole entry, looked up): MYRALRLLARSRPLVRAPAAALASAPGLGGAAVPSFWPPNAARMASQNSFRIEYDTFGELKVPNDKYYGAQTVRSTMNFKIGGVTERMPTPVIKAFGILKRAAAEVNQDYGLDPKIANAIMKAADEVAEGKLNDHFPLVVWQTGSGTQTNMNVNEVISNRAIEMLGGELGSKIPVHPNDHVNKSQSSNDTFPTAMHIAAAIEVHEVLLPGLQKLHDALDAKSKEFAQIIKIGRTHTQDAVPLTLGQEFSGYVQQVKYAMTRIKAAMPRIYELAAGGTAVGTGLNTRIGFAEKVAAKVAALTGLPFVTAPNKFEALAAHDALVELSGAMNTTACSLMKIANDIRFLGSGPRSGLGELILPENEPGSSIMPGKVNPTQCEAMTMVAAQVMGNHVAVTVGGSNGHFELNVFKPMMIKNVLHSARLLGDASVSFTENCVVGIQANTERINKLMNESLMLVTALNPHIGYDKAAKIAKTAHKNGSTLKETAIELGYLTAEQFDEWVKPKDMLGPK
NTMT1 inh: NTMT1 methyltransferase inhibition | Q9BV86 | NTMT1 MTase-Glo SAH luminescence, purified enzyme | Potency, µM (doses to about 114 µM), inactives show at the highest dose activity change, negative = inhibition, most hits filed as inhibitors | actives 2.5% (n = 59,000) | AID 1645870;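 note: potency is the fitted concentration of half-maximal effect; plate controls were DMSO vehicle for no effect and no enzyme for full effect; nearly all actives have a fitted effect of over 65% in size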
Target sequence (Q9BV86 whole entry, looked up): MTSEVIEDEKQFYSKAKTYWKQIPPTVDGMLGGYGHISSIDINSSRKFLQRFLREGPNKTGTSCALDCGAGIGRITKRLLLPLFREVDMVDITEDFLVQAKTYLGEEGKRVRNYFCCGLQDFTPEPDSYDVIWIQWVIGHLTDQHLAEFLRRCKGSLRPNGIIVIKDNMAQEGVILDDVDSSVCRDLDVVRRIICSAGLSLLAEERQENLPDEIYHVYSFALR
DRV1 agonist: GPR32 (DRV1) agonism, beta-arrestin recruitment. O75388. CHO-K1 GPR32 beta-arrestin PathHunter luminescence, 90 min; zero percent set by DMSO-only wells. activation, % at 76.9 µM. actives 2.5% (n = 48,000). AID 1346428;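 active = activation of at least 60% and not above a set upper limit, about 1 call in 100 departs from these limits; inconclusive = activation of 40% to 60%, or above that upper limit; inactive = activation under 40%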; note: 0% is about no effect
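PathHunter beta-arrestin recruitment in CHO-K1 cells stably expressing ProLink-tagged GPR32. Cells were exposed to compound for 90 min at 37 C, then chemiluminescence was read after 1 h detection at ambient temperature; DMSO served as basal control.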
* hit, by the source's call; i = inactive; u = inconclusive; x = no result shown; ! = not confirmed by another sample; [ ] = dose if it differs, or a comment. Unless noted, calls come from the whole dose curve; as a rule, active = well fitted curve in the direction sought with a large enough effect; inconclusive = small, poorly fitted or top-dose-only effect, or another doubt; inactive = no such curve, though single readings can be large; an effect the other way counts as inactive or inconclusive.

SMILES | TSG101-PTAP inh | GALK inhibitor | B2AR arrestin ag | FH mod | NTMT1 inh | DRV1 agonist
CCN(CC)c1cc(C)c2cc(NC(=O)c3cccc(OC)c3OC)ccc2n1 | i | 7% | i | -36% | -15% | 95*
COC(=O)C1=C(C)NC(C)=C(C(=O)OC)C1c1ccccc1[N+](=O)[O-] | x | x | x | 16µM*! | 10%[57.5 µM] | u
COc1ccc(Nc2ncnc3sc4c(c23)CCCC4)cc1 | i | 1% | i | -10% | 22µM* | 94*
O=C(c1cc(-c2cccc(Cl)c2)on1)N1CCCCC1 | i | 1% | i | x | x | 66*
CC(C)N1CCc2c(sc(NC(=O)c3ccccc3)c2-c2nc3ccccc3s2)C1 | x | x | x | x | 8% | x
CNC(=O)CN1CCC(Oc2cc3c(Nc4cccc(Cl)c4F)ncnc3cc2OC)CC1 | x | x | x | 8% | 35µM* | x
COc1ccc(Cl)cc1-c1cc(=O)[nH]c(=S)n1CC(N)=O | x | x | x | x | 15% | x
O=C(O)c1cccc(-n2cccc2)c1 | x | x | x | x | 13% | x
NC(=O)C(CCC(F)(F)F)N(Cc1ccc(-c2ncon2)cc1F)S(=O)(=O)c1ccc(Cl)cc1 (centres undefined) | x | x | x | -6% | 0%[57.5 µM] | x
Cc1ccc2onc(CNC(=O)N3CCN(c4cccc(C(F)(F)F)c4)CC3)c2c1 | i | 0% | i | -1% | 16% | 10
O=C(CN1C(=O)CCSc2ccccc21)Nc1ccc(C(F)(F)F)cc1 | i | 1% | i | 1% | -5% | 63*
C[n+]1c2cc(N)ccc2cc2ccc(N)cc21 (tested in a mixture with another compound) | x | x | x | -12%[53.3 µM] | 40µM* | 15
COc1ccc(NC(=O)C2CCCN(S(=O)(=O)c3ccc4c(c3)CCCC(=O)N4)C2)cc1OC (centres undefined) | i | 3% | i | -5% | -6% | 63*
O=C(Nc1ccc2oc(-c3cccnc3)nc2c1)c1ccc(-c2ccc(OC(F)(F)F)cc2)o1 | i | 1% | i | -4% | 50µM* | 30
Cc1ccc(NS(=O)(=O)c2ccccc2C(=O)Nc2nc(-c3ccccc3)cs2)cc1 | x | x | x | x | 14% | x
O=C(Nc1cncc(-c2cccnc2)c1)c1cccs1 | x | x | x | x | -2% | x
CC1=NN(c2ccc(C(=O)O)cc2)C(=O)/C1=C/c1ccc(-c2cc(C)c(C)cc2[N+](=O)[O-])o1 | x | x | x | x | 50µM* | x
COc1ccc(Nc2cc(C(=O)NCCCN(C)Cc3ccccc3)c3ccccc3n2)c(OC)c1 | i | 2% | i | -15% | u | 65*
Cc1cc(C)n2nc(SCC(=O)Nc3cccc(C(F)(F)F)c3)nc2n1 | i | 6% | i | -26% | -12% | 61*
Cc1cc(C)n2nc(SCC(=O)Nc3ccccc3)nc2n1 | i | 4% | i | -13% | u | 5
COc1cccc(CNCCSc2nnnn2C)c1OCc1ccc(F)cc1 | i | u | i | 3% | -2% | 81*
S=P(c1ccccc1)(c1ccccc1)c1c[n+](C/C=C/c2ccccc2)c2ccccn12 | x | x | x | x | -7% | x
COc1cc2c(NC3CCN(C(C)C)CC3)nc(N3CCC(F)(F)CC3)nc2cc1OCCCN1CCCC1 | x | x | x | -1% | -24%[57.5 µM] | x
Cc1nnc(-c2cnn(C)c2N)n1CCCc1cccnc1 | x | x | x | x | 11% | x
Cc1ccccc1N1CC(c2nc3ccccc3n2CCC2CCCCC2)CC1=O (centres undefined) | i | 3% | i | -16% | u | -24
SMILES | TSG101-PTAP inh | GALK inhibitor | B2AR arrestin ag | FH mod | NTMT1 inh | DRV1 agonist
C=CC(C)(O)CC/C=C(/C)COC(=O)C(C)C1CCC(C)(C=C)O1 (centres undefined) | x | x | x | -9%[53.3 µM] | u | x
Cc1ccc2scc(N3CCN(c4cccc(C(F)(F)F)c4)CC3)c(=O)c2c1 | i | 2% | i | 8% | -6% | -23
COc1cccc(NC(=O)CSc2nnc(-c3cccc(OC)c3)o2)c1 | i | -7% | i | -20% | 6% | 78*
Clc1cccc(-c2nc3ccccn3c2Nc2ccc3c(c2)OCCO3)c1 | i | 0% | i | -20% | 4µM* | -7
O=C(Nc1nccs1)C(c1cc(F)ccc1O)N1Cc2ccccc2C1=O (centres undefined) | x | x | x | x | -5% | x
CCc1ccc(Nc2ncnc3sc4c(c23)CCCC4)cc1 | i | 0% | i | -6% | -6% | -2
COc1cccc(CNc2ccc(S(=O)(=O)Nc3ccc(C4CCNCC4)cc3)cc2)c1O | x | x | x | x | 40µM* | x
COc1ccc(-c2cn3nc(N4CCC(C(=O)Nc5cccc(OC)c5)CC4)sc3n2)cc1 | i | 1% | i | 5% | -3% | 76*
Cc1cccc(CS(=O)(=O)c2ncc(Cl)c(C(=O)Nc3nc4ccc(F)cc4s3)n2)c1 | i | 0% | i | 13% | 7% | 10
CCc1ccccc1NS(=O)(=O)c1ccc(OC)c2ncccc12 | i | 1% | i | -20% | 89µM* | 14
Cc1ccc(-c2ccc(=O)n(CC(=O)NCc3ncc[nH]3)n2)cc1 | x | x | x | x | 16% | x
CCOCOC[C@H](C[C@H](C)C(=O)NO)NC(=O)c1ccc(Oc2ccccc2)cc1 | x | x | x | x | 4% | x
Cc1cccc(-c2[nH]c(C(C)(C)C)nc2-c2ccc3c(c2)OCO3)n1 | x | x | x | 4%[53.3 µM] | 24% | x
O=C(NCCc1ccc(Cl)cc1)c1ccc(CS(=O)(=O)Cc2ccccc2F)o1 | i | 1% | i | -17% | 4% | 111*
CC(C)c1ccccc1-c1ncc(F)c(NCc2ccc(-c3ccn[nH]3)cc2)n1 | x | x | x | x | 8% | x
COc1cccc(-c2nnc(SCC(=O)N(C)C3CCCCC3)o2)c1 | i | 6% | i | -3% | -1% | 72*
Cc1nnc(NC(=O)c2nc(S(=O)(=O)Cc3ccccc3)ncc2Cl)s1 | i | -2% | i | 4% | 6% | 81*
CCOC(=O)c1ccc(NC(=O)Cn2nc3c4ccccc4n(Cc4cccc(F)c4)cc-3c2=O)cc1 | i | u | i | -14% | 79µM* | -6
CCC(=O)N1CCc2cc(S(=O)(=O)CCC(=O)Nc3ccc(OC(F)(F)F)cc3)ccc21 | i | 8% | i | -7% | 8% | 65*
CCN(CCCNC(=O)CSc1cc(=O)n(CC)c2ccccc12)c1cccc(C)c1 | i | -3% | i | u | u | 75*
Cc1cccc2oc(NC3=NC(c4[nH]ncc4Cl)C4=C(CCCC4=O)N3)nc12 (centres undefined) | x | x | x | x | -11% | x
O=c1ccc2ccc(O)c(O)c2o1 | x | x | x | u | -19%[57.5 µM] | 12
O=S(=O)(NCC(Nc1ccc(Cl)cc1)c1ccccc1)c1ccccc1 (centres undefined) | i | 7% | i | u | 12% | 109*
